According to PubChem BioAssay (NCI):
Several values for one entry are separate records, joined by “and”; a condition that tells them apart may be missing. Equal entries are not always repeated. About 83,000 compounds went through this panel and 20% of them were active in at least one assay; those are over-represented in the sample as a whole.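 Single-dose data. Exposure time 48 hours. Values below 10 considered active.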 Activity calls are given as the source filed them.

Columns and labels:
Assay in all cases: NCI-60 one-dose screen, 48 h (100 = growth as untreated, 0 = no growth, -100 = all killed)
Conditions in all cases: 10 µM unless noted
DU-145 prostate = tested on: DU-145 prostate
K-562 leukemia = tested on: K-562 leukemia
MALME-3M melanoma = tested on: MALME-3M melanoma
MDA-MB-231 breast = tested on: MDA-MB-231 breast
RXF 393 renal = tested on: RXF 393 renal
SF-268 CNS = tested on: SF-268 CNS
SF-295 CNS = tested on: SF-295 CNS
SF-539 CNS = tested on: SF-539 CNS
UACC-257 melanoma = tested on: UACC-257 melanoma
M14 melanoma = tested on: M14 melanoma

Measured: growth

COC1/C=C/OC2(C)Oc3c(C)c(O)c4c(O)c(c(C=NOC(c5ccccc5)c5ccccc5)c(O)c4c3C2=O)NC(=O)/C(C)=C/C=C/C(C)C(O)C(C)C(O)C(C)C(OC(C)=O)C1C (stereo not given)
inactive: DU-145 prostate 37.9% | K-562 leukemia 17.1% | MALME-3M melanoma 23.5% | SF-268 CNS 44.2% | SF-539 CNS 31.3% | UACC-257 melanoma 12.2% | M14 melanoma 23.2%
active: MDA-MB-231 breast 8.78% | RXF 393 renal -3.93% | SF-295 CNS 1.59%

C#CCOc1cccc(Nc2ncc3ncn(C4CCN(C(=O)CCl)C4)c3n2)c1 (stereo not given)
active: K-562 leukemia 5.61% [6.25 µM] | MDA-MB-231 breast 2.24% [6.25 µM] | RXF 393 renal -51.9% [6.25 µM]
inactive: DU-145 prostate 84% [6.25 µM] | MALME-3M melanoma 14.3% [6.25 µM] | SF-268 CNS 40.2% [6.25 µM] | SF-295 CNS 89% [6.25 µM] | SF-539 CNS 68.7% [6.25 µM] | UACC-257 melanoma 72.6% [6.25 µM] | M14 melanoma 24% [6.25 µM]

Nc1nc2c(s1)CCc1cn(S(=O)(=O)c3ccccc3)cc1-2
inactive: DU-145 prostate 100% and 114% | K-562 leukemia 88.6% and 88.2% | MALME-3M melanoma 107% and 98% | MDA-MB-231 breast 80.5% and 112% | RXF 393 renal 100% and 110% | SF-268 CNS 80.6% and 97.7% | SF-295 CNS 94.6% and 106% | SF-539 CNS 90.9% and 97.8% | UACC-257 melanoma 86.6% and 112% | M14 melanoma 90.4% and 101%

CCCCSc1ccc2nc(-c3ccc(OCCCN=C(N)N)cc3)cn2c1
active: SF-539 CNS 9.52%
inactive: DU-145 prostate 73.4% | K-562 leukemia 32.9% | MALME-3M melanoma 23.2% | MDA-MB-231 breast 51.2% | RXF 393 renal 45.6% | SF-268 CNS 50.9% | SF-295 CNS 52.7% | UACC-257 melanoma 85.7% | M14 melanoma 72.5%

COc1cc(Cl)cc(-c2nn(C(=O)NS(=O)(=O)c3ccc(Cl)cc3)cc2-c2ccncc2)c1
inactive: DU-145 prostate 83.8% | K-562 leukemia 82.2% | MALME-3M melanoma 78.1% | MDA-MB-231 breast 56.8% | RXF 393 renal 71.2% | SF-268 CNS 67.5% | SF-295 CNS 90.6% | SF-539 CNS 39.6% | UACC-257 melanoma 113% | M14 melanoma 72.7%

CCC(=C(c1ccc(OCCCN(C)C)cc1)c1ccc(OCCCN(C)C)cc1)c1ccc(Cl)cc1
active: DU-145 prostate -90.8% | K-562 leukemia 0.345% | MALME-3M melanoma -79.6% | MDA-MB-231 breast -85% | RXF 393 renal -82.7% | SF-268 CNS -78.3% | SF-295 CNS -87.4% | SF-539 CNS -93.2% | UACC-257 melanoma -77.1% | M14 melanoma -83.5%

Cn1ccnc1CN1CCSC(C(=O)Nc2ccccc2)C1 (stereo not given)
inactive: DU-145 prostate 100% | K-562 leukemia 92.1% | MALME-3M melanoma 96.6% | MDA-MB-231 breast 104% | RXF 393 renal 94.2% | SF-268 CNS 95.1% | SF-295 CNS 92.9% | SF-539 CNS 96% | UACC-257 melanoma 79.6% | M14 melanoma 98.1%

O=C1/C(=C/c2cn(-c3ccccc3)nc2-c2ccccc2)SC(=S)N1c1ccccc1
inactive: DU-145 prostate 102% | K-562 leukemia 104% | MALME-3M melanoma 94.5% | MDA-MB-231 breast 89.1% | RXF 393 renal 107% | SF-268 CNS 99.1% | SF-295 CNS 97.5% | SF-539 CNS 94.5% | UACC-257 melanoma 107% | M14 melanoma 97.2%

CC(C)=CCc1cc(O)c(O)c2oc3cc(O)cc(O)c3c(=O)c12
inactive: DU-145 prostate 55.8% | K-562 leukemia 67% | MALME-3M melanoma 91.3% | MDA-MB-231 breast 55.5% | RXF 393 renal 84.6% | SF-268 CNS 49.7% | SF-295 CNS 77.9% | SF-539 CNS 64.8% | UACC-257 melanoma 98.2% | M14 melanoma 63.9%

COc1cc(CNC(=O)CCCC/C=C/C(C)C)ccc1OCc1cn(-c2ccc([N+](=O)[O-])cc2)nn1
inactive: DU-145 prostate 105% | K-562 leukemia 74.5% | MALME-3M melanoma 98.4% | MDA-MB-231 breast 75.3% | RXF 393 renal 99.7% | SF-268 CNS 86.1% | SF-295 CNS 89% | SF-539 CNS 104% | UACC-257 melanoma 82.6% | M14 melanoma 89.7%

CN(C)CCCn1c2c(c3ccc(N4CCNCC4)cc3c1=O)C(=O)c1ccccc1-2
active: DU-145 prostate -30.1% | K-562 leukemia -28.5% | MDA-MB-231 breast -49.7% | RXF 393 renal -78.8% | SF-268 CNS -24.8% | SF-295 CNS -5.76%
inactive: MALME-3M melanoma 21% | SF-539 CNS 52.7% | UACC-257 melanoma 37.3% | M14 melanoma 19.4%

C/C=C(\C)C(=O)N[C@H]1CC[C@]2(C)C3CC[C@@]4(C)C(CC[C@@H]4C(C)N(C)C)C3CCC2[C@H]1OC(C)=O (stereo not given in full)
inactive: K-562 leukemia 18%
active: DU-145 prostate 4.99% | MALME-3M melanoma -68.6% | MDA-MB-231 breast -32.3% | RXF 393 renal -61.5% | SF-268 CNS -84.6% | SF-295 CNS -66.9% | SF-539 CNS -95.7% | UACC-257 melanoma -51.3% | M14 melanoma -64.1%

O=C1/C(=C/c2cn(-c3ccccc3)nc2-c2ccccc2)SC(=S)N1c1ccc(Cl)cc1
inactive: DU-145 prostate 74.6% | K-562 leukemia 63.8% | MALME-3M melanoma 95.4% | MDA-MB-231 breast 79.8% | RXF 393 renal 88.4% | SF-268 CNS 62.5% | SF-295 CNS 44.6% | SF-539 CNS 84.2% | UACC-257 melanoma 89.8% | M14 melanoma 65.8%

Clc1ccc2c(NCCN3CCN(c4ccnc(N5CCCC5)n4)CC3)ccnc2c1
inactive: DU-145 prostate 58.1% | SF-268 CNS 33% | SF-295 CNS 52.9%
active: K-562 leukemia 0.171% | MALME-3M melanoma -43.3% | MDA-MB-231 breast 4.01% | RXF 393 renal -59.2% | SF-539 CNS -63.1% | UACC-257 melanoma -62% | M14 melanoma -55.7%

O=c1c2c([nH]c3ccccc13)CCCC2
inactive: DU-145 prostate 106% and 70.7% | K-562 leukemia 95.9% and 11.3% | MALME-3M melanoma 104% and 36.8% | MDA-MB-231 breast 95.8% and 54.9% | RXF 393 renal 105% and 63.4% | SF-268 CNS 98.8% and 53.2% | SF-295 CNS 95.4% and 13.1% | SF-539 CNS 99.5% and 46% | UACC-257 melanoma 100% and 58.8% | M14 melanoma 98.5% and 15.6%

CN(Cc1ccccc1)c1nc(Cl)c(C2CC(c3ccc(F)cc3)=NN2C=O)s1 (stereo not given)
inactive: DU-145 prostate 104% | K-562 leukemia 77.9% | MALME-3M melanoma 105% | MDA-MB-231 breast 97% | RXF 393 renal 92.9% | SF-268 CNS 91.2% | SF-295 CNS 92.2% | SF-539 CNS 107% | UACC-257 melanoma 103% | M14 melanoma 92.8%

Oc1ccccc1C=Nc1ccc(N2CCN(c3ccccc3)CC2)cc1
inactive: DU-145 prostate 104% | K-562 leukemia 80.7% | MALME-3M melanoma 114% | MDA-MB-231 breast 100% | RXF 393 renal 97.7% | SF-268 CNS 99.2% | SF-295 CNS 103% | SF-539 CNS 77.2% | UACC-257 melanoma 97% | M14 melanoma 96.3%

Cc1nn(-c2nc(-c3cc4ccccc4oc3=O)cs2)c(C)c1N=Nc1ccccc1
inactive: DU-145 prostate 90.4% | K-562 leukemia 93% | MALME-3M melanoma 96.5% | MDA-MB-231 breast 87.8% | RXF 393 renal 112% | SF-268 CNS 105% | SF-295 CNS 104% | SF-539 CNS 102% | UACC-257 melanoma 103% | M14 melanoma 110%

NC(=O)c1c(NC(=O)/C=C/c2cccs2)sc2c1CCC(=O)C2
inactive: DU-145 prostate 81.6% | K-562 leukemia 14.3% | MALME-3M melanoma 75.1% | MDA-MB-231 breast 24.6% | RXF 393 renal 26.9% | SF-268 CNS 22.5% | SF-295 CNS 80.9% | SF-539 CNS 16.3% | UACC-257 melanoma 70.7% | M14 melanoma 24.8%

N#C/C(=C\c1ccccc1Cl)c1cc2ccccc2[nH]1
inactive: DU-145 prostate 100% | K-562 leukemia 70.5% | MALME-3M melanoma 92.8% | MDA-MB-231 breast 68.7% | RXF 393 renal 102% | SF-268 CNS 96.3% | SF-295 CNS 93.9% | SF-539 CNS 89.4% | UACC-257 melanoma 94.2% | M14 melanoma 91.8%

N#Cc1cc(-c2ccnc(Nc3ccc(NC(=O)CCl)cc3)n2)ccc1N1CCCC1
inactive: DU-145 prostate 17.1%
active: K-562 leukemia 2.55% | MALME-3M melanoma -68.5% | MDA-MB-231 breast -31.8% | RXF 393 renal -79.3% | SF-268 CNS -8.99% | SF-295 CNS -26.9% | SF-539 CNS -94.4% | UACC-257 melanoma 3.7% | M14 melanoma -40.9%

COc1cccc(C2C(C#N)=C(N)Oc3cc(OCCCCCC[P+](c4ccccc4)(c4ccccc4)c4ccccc4)ccc32)c1 (stereo not given)
active: DU-145 prostate 1.62% | K-562 leukemia -21.2% | MALME-3M melanoma -73.3% | MDA-MB-231 breast -54.1% | RXF 393 renal -63.8% | SF-268 CNS -38.5% | SF-295 CNS -41.4% | SF-539 CNS -58.1% | UACC-257 melanoma -21.5% | M14 melanoma -49.7%

O=Nc1c(O)ccc2ccccc12
inactive: DU-145 prostate 83.9% and 113% | K-562 leukemia 51% and 87.7% | MALME-3M melanoma 33.3% and 122% | MDA-MB-231 breast 57.4% and 62.7% | RXF 393 renal 80.5% and 102% | SF-268 CNS 49.6% and 103% | SF-295 CNS 91.3% and 109% | SF-539 CNS 94.9% and 104% | M14 melanoma 49.6% and 104%
-51.3% (active) and 80.8% (inactive): UACC-257 melanoma

COc1cc(-c2nn(-c3cccc(NC(=O)CCN4CCN(C)CC4)c3)cc2-c2ccncc2)ccc1Cl
active: DU-145 prostate 3.19% | K-562 leukemia -10.4% | SF-295 CNS -6.03% | SF-539 CNS -19.6% | M14 melanoma -41.6%
inactive: MALME-3M melanoma 38% | MDA-MB-231 breast 39.9% | RXF 393 renal 18.6% | SF-268 CNS 31.5% | UACC-257 melanoma 39.3%
